Rows were chosen to be rich in hits. Some 21% of all compounds tested hit in one or more screens of this group.
DRD3 antagonist – antagonists of human D3 dopamine receptor; P35462; D3R cells, DiscoveRx beta-arrestin luminescence, antagonist mode; stronger effect = lower value; max response, negative = inhibition, %; 2.5% of 360,000 active; AID 652054; in the data active = max response below about -50%; inconclusive = no clear call, values can overlap the other calls
Target sequence (P35462 whole entry, looked up): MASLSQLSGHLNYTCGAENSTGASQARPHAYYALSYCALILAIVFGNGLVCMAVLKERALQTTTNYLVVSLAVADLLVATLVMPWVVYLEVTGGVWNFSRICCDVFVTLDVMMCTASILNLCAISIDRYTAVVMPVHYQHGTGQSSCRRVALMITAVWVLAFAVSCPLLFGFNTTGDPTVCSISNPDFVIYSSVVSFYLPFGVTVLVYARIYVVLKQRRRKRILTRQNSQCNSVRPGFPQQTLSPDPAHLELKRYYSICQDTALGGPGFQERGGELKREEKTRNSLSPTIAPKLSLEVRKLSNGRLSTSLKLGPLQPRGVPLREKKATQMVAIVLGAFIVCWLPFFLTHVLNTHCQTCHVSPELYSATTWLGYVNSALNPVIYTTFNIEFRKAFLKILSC
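Cells expressing the human receptor were seeded at 1500 cells/well, incubated overnight at 37 degrees C in 5% CO2, then exposed to library compounds with dopamine controls for 90 minutes at 37 degrees C before luminescent detection.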
ClpP mod – qHTS Assay for Activators of ClpP. 1.9% of 340,000 active. ATP-dependent Clp protease proteolytic subunit (Bacillus subtilis (strain 168)), P80244. Potency, µM (doses to about 57.5 µM). AID 651965, 2013. purified B. subtilis ClpP, FRET peptide cleavage, 20 min; active = well fitted falling curve with a large enough effect; inconclusive = small, poorly fitted or top-dose-only effect; inactive = no such curve, though single readings can be large or run the other way; also: the source files actives as falling curves though it sought activators and does not explain the sign; nearly all actives have a fitted effect of over 65% in size
Target sequence (P80244 whole entry, looked up): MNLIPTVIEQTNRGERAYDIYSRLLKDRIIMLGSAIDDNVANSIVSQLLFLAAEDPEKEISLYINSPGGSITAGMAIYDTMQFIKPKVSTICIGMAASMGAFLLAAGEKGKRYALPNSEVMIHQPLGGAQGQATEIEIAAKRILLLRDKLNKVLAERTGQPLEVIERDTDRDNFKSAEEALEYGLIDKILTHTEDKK
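Buffer: 100 mM Tris/HCl pH8, 100 mM KCl, 0.05% low protease BSA, 2.5% glycerol, 0.01% Tween-20. ClpP 10 microg/mL final; 20 min RT; delta FRET normalized to ADEP and DMSO controls.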
TDP1 cell noCPT – qHTS for Inhibitors of human tyrosyl-DNA phosphodiesterase 1 (TDP1): qHTS in cells in absence of CPT; DT40 Tdp1-/- hTDP1 cells, no CPT, ATP luminescence, 48 h; Potency, µM (highest dose often 46.2 µM), hits mostly inhibitors; 15% of 420,000 active; AID 686978, 2013; also: nearly all actives have a fitted effect of over 55% in size
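Chicken DT40 Tdp1-/- cells complemented with human TDP1, screened without camptothecin (DMSO vehicle only), 400 cells/well. Compounds pin-transferred, cells incubated at 37 °C for at least 48 hr. Growth read as ATP-dependent luminescence (CellTiter-Glo, 30 min at RT).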
IL-1B inflam inh – inhibitors of inflammasome signaling (IL-1 beta secretion) | THP-1 LPS/ATP IL-1B secretion, AlphaLISA, 16 h; stronger effect = lower value | activity change, % at 57.5 µM | 4.7% of 360,000 active; in the data active = activity change below about -50%; inconclusive = mostly about -30% to -49%
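Secreted IL-1B measured by AlphaLISA bead assay after 16 h compound exposure of THP-1 cells; compounds (final up to 57.5 uM) added 1 h before LPS (250 ng/mL) and ATP (1.25 mM) stimulation; lower signal means less secretion.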
DT40 TDP1 CPT – DT40-hTDP1 cell growth loss with CPT; chicken DT40 Tdp1-/-;hTDP1 cells + 20 nM CPT, ATP luminescence, 48 h; Potency, µM (series often up to 46.2 µM), most hits filed as inhibitors; 12% of 420,000 active; AID 686979; also: nearly all actives have a fitted effect of over 55% in size
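Chicken DT40 Tdp1-/- cells stably complemented with human TDP1 were seeded at 400 cells/well in medium containing 20 nM camptothecin, exposed to pin-transferred compounds, and grown at 37 °C for at least 48 hr. Viability was read as ATP luminescence.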
D3 ag – activates the human D3 dopamine receptor; 0.58% of 410,000 active; D3R DiscoveRx beta-arrestin cells, luminescence, 90 min; max activation, %; AID 652048; P35462; in the data active = max activation above about 30%
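Agonist-mode cell screen: cells plated at 1500/well and incubated overnight at 37 °C, then exposed to library compounds for 90 min at 37 °C. Detection reagent was added for 30–60 min at room temperature, and luminescence was read.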
Of the large screens only hits and unclear results are named; the others gave an inactive call. Unless noted, calls follow the shape of the dose curve; as a rule, active = well fitted inhibition curve with a large enough effect; inconclusive = small, poorly fitted or top-dose-only effect; inactive = flat fitted curve, though single readings scatter.

CSc1ncnc2c1ncn2CCCNc1ccc(C)c(C)c1	TDP1 cell noCPT 20.6µM, DT40 TDP1 CPT inconclusive
COC(=O)c1ccc(CNC(=O)c2ccc(S(=O)(=O)N(C)c3ccccc3OC)cc2)cc1	DRD3 antagonist inconclusive, TDP1 cell noCPT inconclusive, DT40 TDP1 CPT inconclusive
CC/C(=C/c1ccccc1)c1cc(Oc2ccccc2)cc2oc3ccccc3c12	none (no result: DRD3 antagonist, IL-1B inflam inh, D3 ag)
Cc1cc(S(=O)(=O)n2[nH]c(=O)c(CCO)c2C)c(Cl)cc1Cl	TDP1 cell noCPT inconclusive, DT40 TDP1 CPT 16µM
COc1ccc(OCC(=O)Nc2cc(-c3nn(C)c(=O)c4ccccc34)ccc2N2CCOCC2)cc1	TDP1 cell noCPT inconclusive, DT40 TDP1 CPT inconclusive (no result: ClpP mod, IL-1B inflam inh)
Fc1ccc(-c2noc3ncnc(N4CCN(c5ccccc5)CC4)c23)cc1	TDP1 cell noCPT inconclusive, DT40 TDP1 CPT inconclusive (no result: DRD3 antagonist, IL-1B inflam inh)
O=[N+]([O-])c1ccc(P(=O)(Cc2ccccc2)c2ccccc2O)cc1 (configuration not stated)	none (no result: ClpP mod)
O=C(Nc1cccc(S(=O)(=O)N2CCCCC2)c1)Nc1ccc(Cl)cc1Cl	TDP1 cell noCPT inconclusive, IL-1B inflam inh -87, DT40 TDP1 CPT inconclusive (no result: ClpP mod)
Cc1ccc(S(=O)(=O)N(C)CC(=O)NCc2ccncc2)cc1	none
Nc1ncnc2c1ncn2[C@@H]1O[C@H](CNC(=O)[C@@H]2CCN2)[C@@H](O)[C@H]1O	none
Cc1cccc(N2CCN(C(=O)CNC(=O)Cc3ccccc3)CC2)c1C	TDP1 cell noCPT inconclusive, DT40 TDP1 CPT inconclusive
CC(C)c1ccc(C2(C)NC(=O)N(CC(=O)NCC3COc4ccccc4O3)C2=O)cc1 (configuration not stated)	TDP1 cell noCPT inconclusive, DT40 TDP1 CPT inconclusive
Cc1ccc(C(C)C)c(OCC(=O)Nc2ccc3c(c2)nc(CCN2CCCCC2)n3C)c1	DRD3 antagonist inconclusive, TDP1 cell noCPT inconclusive, IL-1B inflam inh -80, DT40 TDP1 CPT inconclusive
CC(C)C(=O)Nc1ccc(N2CCOCC2)c(S(=O)(=O)Nc2ccccc2Cl)c1	TDP1 cell noCPT 13µM, DT40 TDP1 CPT inconclusive
Cn1c(CN2CCCC2)nc2cc(NC(=O)c3ccc(Cl)cc3)ccc21	TDP1 cell noCPT inconclusive, DT40 TDP1 CPT inconclusive
N#CC1=C2SCN(C3CCCCC3)CN2C(=O)CC1c1ccc(Cl)cc1 (configuration not stated)	TDP1 cell noCPT inconclusive, DT40 TDP1 CPT 4.61µM (no result: DRD3 antagonist, IL-1B inflam inh)
Cc1ccc(C(=O)c2cc([N+](=O)[O-])ccc2N2CCCCC2)cc1C	TDP1 cell noCPT 5.17µM, DT40 TDP1 CPT 3.26µM
Cc1cc(-c2ccc(C)c(S(=O)(=O)NCCC(C)N3CCCCCC3)c2)on1 (configuration not stated)	none
Cc1nnc(N2CCN(Cc3ccccc3)CC2)[nH]c1=O	DRD3 antagonist -54
O=C(Nc1ccc(C(F)(F)F)cc1)c1cc(S(=O)(=O)NC2CCCCCC2)ccc1F	TDP1 cell noCPT inconclusive, DT40 TDP1 CPT 21µM (no result: DRD3 antagonist, IL-1B inflam inh)
CCOc1cc(/C=N/NC(=O)c2ccc(CN3CCOCC3)cc2)ccc1OC	none (no result: ClpP mod)
O=C(CSc1nnc2c(n1)[nH]c1ccc(S(=O)(=O)N3CCOCC3)cc12)Nc1ccccc1Cl	DT40 TDP1 CPT inconclusive
COc1ccc(OC)c(CC2C(=O)Nc3ccc(Br)cc32)c1 (configuration not stated)	TDP1 cell noCPT 7.3µM, DT40 TDP1 CPT 10µM (no result: DRD3 antagonist, IL-1B inflam inh)
CCOC(=O)c1ccc2nc(C)c(CC)c(Cl)c2c1	none (no result: ClpP mod)
CCOC(=O)c1ccccc1NC1c2ccccc2C(=O)N1C1CCN(C(=O)OCC)CC1 (configuration not stated)	TDP1 cell noCPT 16µM, DT40 TDP1 CPT inconclusive
O=C1CC[C@@H](CN(Cc2ccccn2)Cc2nc(Cc3ccccc3)no2)N1	none (no result: ClpP mod)
CCOc1ccc(NC(=O)c2ccc(F)c(S(=O)(=O)N(Cc3ccc(C(=O)OC)cc3)Cc3ccc(OC)c(OC)c3)c2)cc1	none (no result: DRD3 antagonist, IL-1B inflam inh)
CCC(CC)C(=O)NCc1ccc2c(c1)cc(C)n2C	TDP1 cell noCPT inconclusive, DT40 TDP1 CPT 10µM
COc1ccc(-c2cc3nc(C)cc(N4CCN(C(=O)c5ccco5)CC4)n3n2)cc1	TDP1 cell noCPT 12µM, DT40 TDP1 CPT 21µM
CC(OC(=O)C1=COCCO1)C(=O)NC1(C#N)CCCCC1 (configuration not stated)	none (no result: ClpP mod)
